For 98 compounds, cytotoxicity results are on record in PubChem BioAssay AID620 (Sanford-Burnham Center for Chemical Genomics, 2007).

The structures appear in SMILES notation. Hit rate of the full screen: of about 87,000 compounds, about 360 (0.41%) were called active. This is one part of a sample in which actives are shown more often than they occur. A number with no mark means an inactive call. No stated cut-off is given here; in the data, active means cytotoxicity above about 50%; inactive means the rest.

The nature of this experiment: cytotoxicity in HT1080 fibrosarcoma cells, cell-based, fluorescence readout (AID 620).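 Further: cells exposed to compound overnight then 4 h with Alamar Blue; 0% = vehicle DMSO and 100% = killing control.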 The conditions noted are these: HT1080 viability, at 10 µM, stronger effect = higher value.
In the case of `O=S(=O)(c1ccc(Cl)cc1)N1c2ccccc2Oc2nc3ccccc3nc21`, the cytotoxicity is 3.8%.

Consider `COc1ccc2cc3c(N)c(C(=O)N4CCCC4)sc3nc2c1`, for which the cytotoxicity is 3.4%.

Regarding `CCc1cc2c(=O)n(Cc3ccco3)c(SCC(=O)N3CCCc4ccccc43)nc2s1`, the cytotoxicity was -1.5%.

On to `CSc1cc(-c2ccccc2)n(Cc2ccc(Cl)cc2Cl)c(=O)c1C#N`, for which the cytotoxicity was -9.5%.

Consider `CSC1CCCCC1(O)CSc1nc2ccccc2o1` (stereo not drawn), for which the cytotoxicity is -0.9%.

`CCOC(=O)c1ccccc1NC(=O)Nc1ccc(OC)c(OC)c1`: the cytotoxicity was -1.4%.

Take `CCc1nnc(NC(=O)CSc2nccn2-c2cccc(C)c2C)s1`: the cytotoxicity is -9.5%.

For `COc1cc(C(=O)N2CCN(c3cc(Cl)ccc3Cl)CC2)cc(OC)c1OC`, the cytotoxicity is 66% (active).

`O=C(COc1ccccc1)N1CCN(S(=O)(=O)c2ccc(Cl)cc2)CC1`: the cytotoxicity is 17.2%.

As for `O=C(N1CCOCC1)N1CCN(c2ccccn2)CC1`, the cytotoxicity was 6.2%.

For `O=C1OC(Nc2nccs2)c2ccccc21` (stereo not drawn), the cytotoxicity is 19.8%.

For the compound `COc1ccc(S(=O)(=O)N2c3cc(Cl)ccc3Oc3nc4ccccc4nc32)cc1`, the cytotoxicity is 70.2% (active).

`COc1cc2c(cc1OC)C1Cc3ccc(OC)c(OC)c3CN1CC2` (stereo not drawn): the cytotoxicity is -0.8%.

`O=C(Nc1cc(C(F)(F)F)ccc1N1CCOCC1)c1c(F)c(F)c(F)c(F)c1F`: the cytotoxicity is 1.3%.

Regarding `O=C(c1cccs1)N(Cc1ccco1)Cc1cc2ccccc2[nH]c1=O`, the cytotoxicity is -4.8%.

For `Cc1ccccc1NC(=O)c1cccc2nccnc12`, the cytotoxicity was -4.6%.

`C#CC(C)(CC)NC(=O)Cn1nnc(-c2ccc(S(C)(=O)=O)cc2)n1` (stereo not drawn): the cytotoxicity was -5.1%.

`CCOC(=O)CSc1nnc(Cn2c(=O)sc3ccccc32)n1C`: the cytotoxicity is 1.9%.

For `COc1cccc(C2CC(=O)Nc3cc4c(cc32)OCCO4)c1OC(C)C` (stereo not drawn), the cytotoxicity was 0.6%.

With `CC(C)Cn1c(N)c(S(=O)(=O)c2cccs2)c2nc3ccccc3nc21`, the cytotoxicity was 30.5%.

On to `CCCCCOc1ccc(Br)cc1/C(C)=N/NC1=NCCN1`, for which the cytotoxicity is 74.8% (active).

Consider `COc1cccc2c1C(=O)c1c(O)c3c(c(O)c1C2=O)C[C@@](O)(C(=O)CO)C[C@@H]3O[C@H]1C[C@H](N)[C@H](O)[C@H](C)O1`, for which the cytotoxicity is 53.8% (active).

Regarding `CCOc1ccc(NC(=O)c2cnccn2)cc1`, the cytotoxicity is -17%.

`COc1ccc2nc(-n3c(C)ccc3C)sc2c1`: the cytotoxicity was -1.1%.

As to `COc1cccc(-c2cc(C(=O)Nn3cnnc3)c3ccccc3n2)c1`, the cytotoxicity was 11.6%.

Regarding `CC1=CC(C)(C)N(S(=O)(=O)c2ccc(C)cc2)c2cc(C)ccc21`, the cytotoxicity is 63.7% (active).

In the case of `O=C(CCl)N(c1ccc(Cl)cc1)c1c[nH]c2ccccc12`, the cytotoxicity was 100% (active).

For the compound `COc1cc(NC(=O)c2nccnc2C(=O)O)cc(OC)c1`, the cytotoxicity was -8%.

For the compound `C=CCNC(=O)C12CC3(C)CC(C)(CC(C)(C3)C1)C2`, the cytotoxicity is -24.6%.

Consider `CC1CCCCN1C(=O)CSc1ccc(-c2ccc(F)cc2)nn1` (stereo not drawn), for which the cytotoxicity is -10.9%.

Turning to `COc1cccc(NC(=O)c2ccccc2-c2nc(-c3ccc(Cl)cc3)no2)c1`, the cytotoxicity was 16.9%.

`COc1ccc(CCN/C=C2/CC(=O)NC2=O)cc1OC`: the cytotoxicity was 0.2%.

Take `Cc1occc1C(=O)Nc1ccc2c(c1)OCCO2`: the cytotoxicity was 11.2%.

Consider `Cc1ccccc1NS(=O)(=O)c1ccc(NC(=O)c2ccco2)cc1`, for which the cytotoxicity was 2.4%.

In the case of `Cn1nc(-c2ccc(Cl)cc2)nc2c(=O)n(C)c(=O)nc1-2`, the cytotoxicity is 51% (active).

In the case of `CCn1c(CSc2nc3ccccc3n2C)nc2ccccc21`, the cytotoxicity is 27.6%.

Turning to `Cc1cccc(OCCn2c(NC(=O)c3ccco3)nc3ccccc32)c1`, the cytotoxicity was 5.5%.

As for `O=C(CCl)Nc1cccc(-c2cnc3ccccc3n2)c1`, the cytotoxicity was 98.8% (active).

For the compound `CSc1nc2ccccc2n1C(=O)Oc1ccccc1`, the cytotoxicity is 13.7%.

On to `COc1ccc2nc(NC(=O)c3cccc(OCc4c(C)noc4C)c3)sc2c1`, for which the cytotoxicity is 57.3% (active).

Consider `COc1ccc(C(=O)N2CCc3cc(OC)c(OC)cc3C2)cc1OC`, for which the cytotoxicity is -5.5%.

For the compound `O=C(Nc1ccc2nc(-c3ccccc3)[nH]c2c1)c1cccs1`, the cytotoxicity is 56.7% (active).

For `COc1ccc(-n2cnc3cc(NCc4cccs4)ccc32)cc1`, the cytotoxicity was 1.1%.

For the compound `COc1ccc2nc(NC(=O)c3cc(C)oc3C)sc2c1`, the cytotoxicity was -5.9%.

Regarding `COC(=O)NCC(c1cccnc1)N1CCOCC1` (stereo not drawn), the cytotoxicity is 2.8%.

Regarding `Cc1ccc(C)c(N2CCN(C(=O)c3ccc(CS(=O)(=O)c4ccccc4C)o3)CC2)c1`, the cytotoxicity is 34%.

For `O=C(c1ccco1)N1c2ccccc2Sc2ccccc21`, the cytotoxicity is 0.2%.

As for `CC(=O)N1CCc2cc(S(=O)(=O)NC(C(=O)Nc3nc(C)cs3)C(C)C)ccc21` (stereo not drawn), the cytotoxicity is 11.9%.

Consider `COc1cccc(C2C(C(N)=O)=C(C)Nc3nc(CCCO)nn32)c1OC` (stereo not drawn), for which the cytotoxicity was 1%.

As for `CN(C)c1ccc(-c2nn3c(-c4ccc(Cl)cc4Cl)nnc3s2)cc1`, the cytotoxicity was 52.2% (active).

Consider `CCOC(=O)c1cccc(NC(=O)CSc2nnc(-c3cccnc3)n2CC)c1`, for which the cytotoxicity is 12.7%.

In the case of `COc1ccc(OC)c(NC(=O)c2[nH]c(C)c(C(C)=O)c2C)c1`, the cytotoxicity was 11.3%.

Take `COc1ccccc1N(CC(=O)NC1CCCCC1)S(C)(=O)=O`: the cytotoxicity was -0.7%.

Consider `CCOc1ccc(Br)cc1/C(C)=N\NC1=NCCN1`, for which the cytotoxicity is 12.3%.

As for `Cc1ccc(Nc2nc(N3CCOCC3)c3ccccc3n2)cc1`, the cytotoxicity is -0.4%.

In the case of `COc1ccc2nc(NC(=O)CCn3cccc3)sc2c1`, the cytotoxicity was 2.1%.

For `COc1ccc(C(=O)c2ccc(OC)c3cccc(O)c23)cc1OC`, the cytotoxicity is -5.2%.

Turning to `CCCCOC(=O)Cn1c(=N)n(CCN2CCOCC2)c2ccccc21`, the cytotoxicity was -3.2%.

Regarding `CCCC(C)C1C(C#N)=C(N)Oc2cc(C)oc(=O)c21` (stereo not drawn), the cytotoxicity was 0.8%.

As for `COc1ccc(Cl)cc1NC(=O)/C=C\C(=O)O`, the cytotoxicity is -3.8%.

`COc1nnc(-c2ccc(C)c(S(=O)(=O)NCCO)c2)c2ccccc12`: the cytotoxicity was 12.8%.

Consider `COc1ccccc1-n1cnc2cc(NCc3cccs3)ccc21`, for which the cytotoxicity is 60% (active).

`COc1cc([C@@H]2c3cc4c(cc3[C@H](O)[C@H]3COC(=O)[C@H]23)OCO4)cc(OC)c1OC`: the cytotoxicity was 68.5% (active).

For `COc1ccc(C(=O)c2ccc(N(C)C)cc2)c2ccccc12`, the cytotoxicity was 63.3% (active).

Regarding `Fc1ccc(N2CCN(c3nc(-c4ccco4)cc(C(F)(F)F)n3)CC2)cc1`, the cytotoxicity was -8.6%.

Turning to `Cc1ccc(NC(=O)CSc2nc(-c3ccco3)cc(C(F)(F)F)n2)cc1C`, the cytotoxicity was -8.6%.

In the case of `COC(=O)c1cc(NS(=O)(=O)c2ccc(OC)c(OC)c2)ccc1Cl`, the cytotoxicity was 3.3%.

As to `COC(=O)c1cc2ccsc2n1Cc1cc(=O)n2ccccc2n1`, the cytotoxicity is 60.2% (active).

As for `O=C(C1CC1)N1CCN=C1SCc1ccccc1`, the cytotoxicity is -4.5%.

Take `COCCCNC(=O)c1cccc(C(=O)NCCCOC)c1`: the cytotoxicity was 0.6%.

As for `Cc1c(C(=O)O)[nH]c2c1C(=O)CC(c1ccc(Cl)cc1)C2` (stereo not drawn), the cytotoxicity was -4.3%.

Consider `CCOc1ccc(N(CC(=O)NC(C)(C)C)S(=O)(=O)c2c(C)noc2C)cc1`, for which the cytotoxicity was -10.4%.

As for `Cc1cc(=O)oc2cc(OCC3CC(c4ccccc4)=NO3)ccc12` (stereo not drawn), the cytotoxicity was 8.1%.

In the case of `CC(=O)Oc1ccc2cc(-c3nc4ccccc4n3C)c(=O)oc2c1`, the cytotoxicity was -4.4%.

With `COC(=O)[C@H](CCSC)NC(=O)Nc1ccc(OC)c(Cl)c1`, the cytotoxicity is -10.8%.

Turning to `COc1cc(C2=NOC(C(=O)NCc3ccccn3)C2)cc(OC)c1OC` (stereo not drawn), the cytotoxicity was -2.6%.

For the compound `CC1CC(=O)N(CC(=O)N2CCCC2)c2ccccc2S1` (stereo not drawn), the cytotoxicity was 1.5%.

With `CC(C)Cc1cc(C(=O)Nc2cc(Cl)ccc2Cl)no1`, the cytotoxicity is 1.8%.

For `N#CC1=C2C=CC=CN2CC1=O`, the cytotoxicity is -0.7%.

Take `Nc1nc(SCc2ccc(Cl)cc2)[nH]c(=O)c1-c1ccccc1`: the cytotoxicity is 1.6%.

With `O=S(=O)(Nc1nnc(-c2ccccc2)s1)c1ccc(Cl)cc1`, the cytotoxicity is 5.7%.

Regarding `COC(=O)c1ccc(NC(=O)CSc2nncn2C)cc1`, the cytotoxicity was 3.9%.

Consider `Cc1c(NC(=O)CSc2ccccn2)c(=O)n(-c2ccccc2)n1C`, for which the cytotoxicity is 1.3%.

`CC(=O)O[C@@]12CO[C@@H]1C[C@H](O)[C@@]1(C)C(=O)[C@H](O)C3=C(C)[C@@H](OC(=O)[C@H](O)[C@@H](NC(=O)OC(C)(C)C)c4ccccc4)C[C@](O)([C@@H](OC(=O)c4ccccc4)[C@H]21)C3(C)C`: the cytotoxicity was 53.7% (active).

With `CC(C)c1ccc(NC(=S)NCc2cccs2)cc1`, the cytotoxicity is -17.4%.

As to `Cc1cc(C(C)(C)C)nc2[nH]n(-c3ccccc3)c(=O)c12`, the cytotoxicity is -2.1%.

Turning to `CCOc1ccccc1OCCCC(=O)Nc1ccc(OC)nc1`, the cytotoxicity is 2.4%.

On to `O=S(=O)(Nc1ccccn1)c1ccc(Cl)cc1`, for which the cytotoxicity was -6.1%.

Consider `COCC(=O)Nc1c(C(=O)Nc2ccccc2OC)oc2ccccc12`, for which the cytotoxicity was -17.1%.

With `Cc1ccnc(NS(=O)(=O)c2ccc(Oc3ccccc3)cc2)c1`, the cytotoxicity is 7.3%.

For the compound `CCCCn1c(N)c(N(CC)C(=O)c2ccc3c(c2)S(=O)(=O)c2ccccc2C3=O)c(=O)[nH]c1=O`, the cytotoxicity was -1.2%.

For `O=C1NCCCC1C(=O)N1CCN(C(=O)c2ccco2)CC1` (stereo not drawn), the cytotoxicity is 1.1%.

For `CCOC(=O)c1ccc(NC(=O)CN2CCc3ccccc3C2)cc1`, the cytotoxicity was -3.7%.

Take `O=C(COC(=O)c1cnccn1)NCCc1ccccc1`: the cytotoxicity is -15.3%.

For the compound `CCC1=C(C)N(CCCC(=O)O)C(=O)NC1c1cccc(Cl)c1Cl` (stereo not drawn), the cytotoxicity is -11.7%.

Consider `Cc1cccc(N(C(=O)Nc2ccccc2)C2=NCC(C)S2)c1` (stereo not drawn), for which the cytotoxicity is -2.6%.

Regarding `COc1ccc2c(Cl)c(-c3nnc4n3CCCCC4)sc2c1`, the cytotoxicity was -8.8%.

Consider `CCC(=O)N1CCN(c2ccc(NC(=O)c3cc4ccccc4o3)cc2)CC1`, for which the cytotoxicity is 1.3%.
